The source of these data is PubChem BioAssay (Tox21).

Results filed as inconclusive are left out. Unmarked numbers belong to inactive results. Activity calls are given as the source filed them. The call rests on the fitted dose curve.
On the % scale 0 is the no-effect control and ±100 the full control effect.

The nature of the experiment: qHTS assay to identify small molecule agonists or antagonists of the thyroid stimulating hormone receptor (TSHR) signaling pathway - wild type cell line counter screen (AID 1259384). The following applies: HEK293 wild type, cAMP HTRF counter-screen, stronger effect = higher value; series mostly up to 92.4 µM. An excerpt:
U.S. Tox21 Program National Center for Advancing Translational Sciences [NCATS] NIH Chemical Genomics Center [NCGC] U.S. Environmental Protection Agency [EPA] National Institutes of Environmental Health Sciences [NIEHS] National Toxicology Program [NTP] U.S. Food and Drug Administration [FDA] Tox21 Assay Overview: TSHR is the receptor for thyrotropin (thyroid stimulating hormone or TSH), a member of the glycoprotein hormone family. TSH is released by the anterior pituitary gland and is the main regulator of thyroid gland growth and development. Upon binding circulating thyrotropin, a G-protein signal cascade activates adenylyl cyclase and […] cAMP concentration is increased. cAMP is a key second messenger involved extensively in cellular signal transduction pathways associated with the majority of G-protein coupled receptors (GPCRs). The activation of these GPCRs by neurotransmitters, lipids, nucleotides, peptides and hormones results in the activation or the inhibition of plasma membrane-bound adenylate cyclase through heterotrimeric G-proteins. A cell-based TSHR-Hek293 assay can be used to identify TSHR agonists. To eliminate the false positive compounds identified from screening a cell-based TSHR-Hek293 cell line, cAMP assay in a wild type Hek293 cells was used as a counter screening.
Tox21 Assay Protocol Summary: Hek293 cells (wild type) were dispensed at 800 cells/4 uL/well in 1536-well white plates using a Multidrop dispenser. After the assay plates were incubated at a 37 C/5% CO2 incubator for 18 hrs, 23 nL of compounds dissolved in DMSO, positive controls or DMSO only was transferred to the assay plate by a pin tool, followed by 1 ul medium containing Ro20-1724. After 30 min of incubation at room temperature, 2.5 ul/well of cAMP-d2 and 2.5 ul/well of anti-cAMP-cryptate were added respectively into the assay plates using a Flying Reagent Dispenser. The plates were incubated at room temperature for 1 hr. The fluorescence intensity in the plates was measured using an Envision plate reader. Each test compound was measured at 15 concentrations and in triplicates.
Background: In qHTS, concentration-response curves come from the screen itself.
With `CC(C)CCCCCCCOC(=O)c1ccc(C(=O)OCCCCCCCC(C)C)c(C(=O)OCCCCCCCC(C)C)c1`, the compound was called inactive.
Same read-out and setting: the result for `Cc1c(Nc2ncccc2C(=O)O)cccc1C(F)(F)F` reads “inactive”.
For the compound `O=C(O)c1ccc2c(c1)nc(C(=O)NC1CCN(C3CC3)CC1)n2Cc1cc(-c2ccc(Cl)s2)on1`, the cAMP activity change was 1.96% [at 18.9 µM].
Take `Nc1ccc(-c2ccc(F)cc2)cc1`: the result was inactive.
Turning to `O=C(OCCOCCOCCOC(=O)c1ccccc1)c1ccccc1`, the compound was called inactive.
Same read-out and setting: under `C[C@H](CN1CCCC1)C(=O)c1ccc(C(F)(F)F)cc1` stands “inactive”; under `Cc1nc(C)c(C)nc1C`, “inactive”.
Same read-out and setting: the result for `O=C(O)c1cccc(C(=O)O)c1C(=O)O` reads “inactive”; that for `CC(C)=CCC[C@H](C)CCO`, “inactive”.
Still for that read-out and setting: under `CC(C)Cc1nccs1` stands “inactive”; under `CCOc1cc(OCC)c(C(C)=O)cc1OCC`, “inactive”; under `O=C(O)c1ccccc1[N+](=O)[O-]`, “inactive”.
With `Nc1ccc(F)cc1F`, the result was inactive.
Same read-out and setting: under `CCCCCCOC(=O)c1ccccc1` stands “inactive”; under `O=C(OCCN1CCOCC1)c1cccnc1Nc1cccc(C(F)(F)F)c1`, “inactive”.
Still for that read-out and setting: under `C[C@H](N)C(=O)N[C@@H](C)C(=O)NC1[C@H]2CN(c3nc4c(cc3F)c(=O)c(C(=O)O)cn4-c3ccc(F)cc3F)C[C@@H]12` (stereo not given in full) stands “inactive”; under `CC(C(=O)O)c1ccc2c(c1)Cc1cccnc1O2` (stereo not given), “inactive”.
As to `OCCOc1cccc(OCCO)c1`, the compound was classed as inactive.
Same read-out and setting: under `O=C(c1ccc(Cl)cc1)c1ccc(Cl)cc1` stands “inactive”; under `O=P(c1ccccc1)(c1ccccc1)c1ccccc1`, “inactive”; under `CCCCCCCCNC`, “inactive”.
On the same count and under the same terms, under `Cc1c(N=C=O)cccc1N=C=O` stands “inactive”; under `CC(C)C/C=C(\C=O)c1ccccc1`, “inactive”.
The same measure, in the same setting: the result for `C1CCN(CN2CCCCC2)CC1` reads “inactive”.
As for `CCCCCO`, the result was inactive.
Regarding `CC1=CC(=C(c2ccc(N)cc2)c2ccc(N)cc2)C=CC1=N`, the cAMP activity change was -1.93% [at 8.39 µM].
Still for that read-out and setting: under `COC=O` stands -7.06% [at 8.39 µM].
In the case of `CS(C)=O`, the result was inactive.
Same read-out and setting: the result for `NCCOCCOCCN` reads “inactive”.
The same measure, in the same setting: the result for `COc1ccc(C(=O)Nc2ccccc2)cc1[N+](=O)[O-]` reads “inactive”; that for `CC(CCl)OC(C)CCl` (stereo not given), “inactive”; that for `O=C1c2ccccc2C(=O)C1c1ccc2cc(S(=O)(=O)O)cc(S(=O)(=O)O)c2n1`, “inactive”.
On the same count and under the same terms, the result for `CCCC1CCCC(=O)O1` (stereo not given) reads “inactive”.
Turning to `FC(F)(Cl)C(F)(Cl)Cl`, the compound was called inactive.
Same read-out and setting: under `NC(=O)c1cc[n+](CC2=C(C(=O)[O-])N3C(=O)[C@@H](NC(=O)Cc4cccs4)[C@H]3SC2)cc1` stands “inactive”; under `C[C@@H](O)[C@H]1C(=O)N2C(C(=O)O)=C(S[C@@H]3CN[C@H](CNS(N)(=O)=O)C3)[C@H](C)[C@H]12`, “inactive”; under `Nc1ccc(C(=O)Oc2ccccc2)c(O)c1`, “inactive”.
The same measure, in the same setting: under `CC(O)CN` (stereo not given) stands “inactive”.
Still for that read-out and setting: the result for `CCCN(C1CCN(C(=O)C2CCNCC2)CC1)[C@@H]1CCc2ccc(OC)cc2C1` reads “inactive”; that for `O=[N+]([O-])c1ccccc1CCO`, “inactive”.
